Assay results reported in PubChem BioAssay (NCATS).
Unmarked numbers belong to inactive results. Records with an inconclusive call do not appear. The source made the active and inactive calls. Unless noted, calls follow the shape of the dose curve; as a rule, active = well fitted curve in either direction with a large enough effect (not every such curve was filed as active); inconclusive = small, poorly fitted or top-dose-only effect, or another doubt; inactive = flat fitted curve, though single readings scatter.

How the values were obtained:
[1] = biological target: Lysosomal acid glucosylceramidase (Homo sapiens) (UniProt P04062); test: Glucocerebrosidase-p2 (AID 348; in the data active = potency below about 10 µM; also: potency is read from the fitted curve at half-maximal effect); conditions: purified GBA, blue fluorogenic substrate, 40 min
Outline: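 Normal human glucocerebrosidase (0.2 nM) with blue fluorogenic substrate (80 uM final) in citrate/phosphate pH 5.9 with 10mM sodium taurocholate, 0.01% tween-20; 40 min RT, NaOH/glycine stop; fluorescence Ex 365/Em 440; AC50 from a titration from 0.6 nM upwards.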

[2] = AP1 Signaling Pathway (AID 357); conditions: ME-180 AP-1-bla reporter, EGF-induced, beta-lactamase ratio, 5 h; at 7.69 µM (top of the series) unless noted; also: % is scaled to controls: 0 for no effect and ±100 for the full control effect
Outline: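 AP-1-bla ME-180 cells with beta-lactamase reporter under AP-1 response element, stimulated with EC50 EGF; compounds titrated, 5 hours at 37 degrees Celsius. CCF4 read at 460/530 nm ratio; positive and negative modulators judged by AC50.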

[3] = NFAT Signaling Pathway (AID 444); conditions: Jurkat NFAT-bla M1, carbachol, beta-lactamase ratio, 5 h; at 7.69 µM (top of the series) unless noted;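 also: carbachol stimulus at about its EC50 of 1 µM final; % is scaled to controls: 0 for no effect and ±100 for the full control effect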
Outline: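 Jurkat cells carrying an NFAT-driven β-lactamase reporter and co-transfected muscarinic M1 receptor were treated with compound plus carbachol (1 uM final, an EC50 level) for 5 h at 37 °C. CCF4 loading followed for 1 h at RT; 460/530 nm ratio gave %activity.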

[4] = Stat Signaling Pathway (AID 446); conditions: ME-180 (cervical carcinoma) SIE beta-lactamase reporter, IL-6 stimulated, 5 h; at 7.69 µM (top of the series) unless noted;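 also: ME-180 cervical cancer cells given 40 pM IL-6 alongside compound; SIE-controlled beta-lactamase reporter measured as 460/530 nm FRET emission ratio; % is scaled to controls: 0 for no effect and ±100 for the full control effect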
Outline: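 Normalization used AC90 stimulation (300 pM IL-6) and AC90 inhibition (125 nM pan-JAK inhibitor at 40 pM IL-6). The underlying signal is SIE-driven beta-lactamase in ME-180 cells after 5 h IL-6 exposure with compound.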

[5] = biological target: Glucocorticoid receptor (Homo sapiens) (UniProt P04150); test: GR-GFP Redistribution (AID 450;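 active = compounds whose dose series gives a full or clear partial fitted curve of increased nuclear translocation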; also: potency is read from the fitted curve at half-maximal effect); conditions: U2OS GR-GFP nuclear translocation, laser cytometry, 2 h
[6] = biological target: Glucocorticoid receptor (Homo sapiens) (UniProt P04150); test: GR-EFC Redistribution (AID 451; calls by dose curve; also: potency is read from the fitted curve at half-maximal effect); conditions: CHO-K1 GR-EFC translocation, beta-gal luminescence, 2 h
Outline: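 CHO-K1 cells stably expressing nuclear-localized β-gal enzyme acceptor and GR fused C-terminally to the enzyme donor fragment; ligand-driven nuclear translocation restores β-gal by complementation. Compounds titrated up to 46 uM final, 2 h at 37 °C; luminescence read.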

[7] = biological target: Mitogen-activated protein kinase 10 (Mus musculus) (UniProt Q61831); test: JNK3 AlphaScreen Assay (AID 530); conditions: JNK3 lysate, c-Jun phosphorylation; series mostly up to 11.4 µM;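 also: kinase came from lysate of stimulated human HepG2 cells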; also: potency is read from the fitted curve at half-maximal effect;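 as to activity change, negative = inhibition: signal reports phosphorylation of biotinylated GST-cJun 1-79 at Ser73 with 10 µM ATP; % is scaled to controls: 0 for no effect and ±100 for the full control effect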
Outline: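 Biotinylated GST-cJun(1-79) served as substrate for JNK3 in HepG2 lysates stimulated with IL-1beta and TNF-alpha. ATP was 10 uM final, pH 7.6. Ser73 phosphorylation was quantified by AlphaScreen (680 nm excitation).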

[8] = biological target: 3',5'-cyclic-AMP phosphodiesterase 4B (Homo sapiens) (UniProt Q07343); test: qHTS Assay for Inhibitors of PDE-IV (AID 607; active = well fitted activation curve with a large enough effect in the main read-out, with a control signal flat, not every such curve was filed as active; also: % of control where 0% means no effect); conditions: HEK293 ACTOne CNG channel cells, membrane potential fluorescence; series mostly up to 22.9 µM
Outline: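 HEK293 ACTOne cells with CNG channel (1000/well), endogenous PDE4; membrane potential dye, compounds up to 22.9 uM final. Fluorescence Ex 535/Em 590; RO 20-1724 (100 uM final) as reference.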

Chain of Lysosomal acid glucosylceramidase (Homo sapiens) (P04062 whole entry, looked up): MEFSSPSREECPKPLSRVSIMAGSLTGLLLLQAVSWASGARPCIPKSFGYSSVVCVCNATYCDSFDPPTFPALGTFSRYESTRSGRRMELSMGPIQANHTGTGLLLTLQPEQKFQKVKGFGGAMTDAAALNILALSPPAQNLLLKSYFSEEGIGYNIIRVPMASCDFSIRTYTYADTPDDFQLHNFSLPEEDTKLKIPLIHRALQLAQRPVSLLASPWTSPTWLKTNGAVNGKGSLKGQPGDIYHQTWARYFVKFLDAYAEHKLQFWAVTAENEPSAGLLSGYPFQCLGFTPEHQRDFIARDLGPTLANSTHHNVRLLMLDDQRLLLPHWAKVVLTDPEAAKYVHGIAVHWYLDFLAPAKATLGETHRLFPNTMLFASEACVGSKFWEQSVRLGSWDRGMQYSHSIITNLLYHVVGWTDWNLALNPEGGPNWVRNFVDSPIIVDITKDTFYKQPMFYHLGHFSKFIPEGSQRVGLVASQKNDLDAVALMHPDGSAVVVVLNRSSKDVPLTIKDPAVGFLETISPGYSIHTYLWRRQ
Chain of Glucocorticoid receptor (Homo sapiens) (P04150 whole entry, looked up, the tested form may be a part): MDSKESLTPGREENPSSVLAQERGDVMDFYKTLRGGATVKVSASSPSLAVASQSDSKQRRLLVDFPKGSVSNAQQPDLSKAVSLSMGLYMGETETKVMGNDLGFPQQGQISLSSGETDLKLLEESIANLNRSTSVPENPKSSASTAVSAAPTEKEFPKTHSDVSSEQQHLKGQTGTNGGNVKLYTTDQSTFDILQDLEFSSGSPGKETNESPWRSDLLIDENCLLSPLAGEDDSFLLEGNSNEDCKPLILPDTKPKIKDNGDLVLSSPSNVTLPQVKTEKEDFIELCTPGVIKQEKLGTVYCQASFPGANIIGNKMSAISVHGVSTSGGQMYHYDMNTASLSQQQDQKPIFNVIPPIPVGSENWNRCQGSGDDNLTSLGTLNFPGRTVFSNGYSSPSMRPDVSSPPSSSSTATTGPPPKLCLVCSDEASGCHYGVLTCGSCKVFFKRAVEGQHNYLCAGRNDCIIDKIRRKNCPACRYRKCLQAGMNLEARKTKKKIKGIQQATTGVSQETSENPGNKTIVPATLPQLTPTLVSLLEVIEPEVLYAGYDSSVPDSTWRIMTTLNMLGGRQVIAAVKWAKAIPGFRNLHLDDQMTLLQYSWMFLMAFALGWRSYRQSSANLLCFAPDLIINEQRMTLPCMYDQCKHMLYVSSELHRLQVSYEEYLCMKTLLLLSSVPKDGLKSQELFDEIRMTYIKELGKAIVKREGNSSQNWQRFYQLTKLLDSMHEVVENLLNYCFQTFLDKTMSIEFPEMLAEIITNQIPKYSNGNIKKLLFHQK
Chain of 3',5'-cyclic-AMP phosphodiesterase 4B (Homo sapiens) (Q07343 whole entry, looked up): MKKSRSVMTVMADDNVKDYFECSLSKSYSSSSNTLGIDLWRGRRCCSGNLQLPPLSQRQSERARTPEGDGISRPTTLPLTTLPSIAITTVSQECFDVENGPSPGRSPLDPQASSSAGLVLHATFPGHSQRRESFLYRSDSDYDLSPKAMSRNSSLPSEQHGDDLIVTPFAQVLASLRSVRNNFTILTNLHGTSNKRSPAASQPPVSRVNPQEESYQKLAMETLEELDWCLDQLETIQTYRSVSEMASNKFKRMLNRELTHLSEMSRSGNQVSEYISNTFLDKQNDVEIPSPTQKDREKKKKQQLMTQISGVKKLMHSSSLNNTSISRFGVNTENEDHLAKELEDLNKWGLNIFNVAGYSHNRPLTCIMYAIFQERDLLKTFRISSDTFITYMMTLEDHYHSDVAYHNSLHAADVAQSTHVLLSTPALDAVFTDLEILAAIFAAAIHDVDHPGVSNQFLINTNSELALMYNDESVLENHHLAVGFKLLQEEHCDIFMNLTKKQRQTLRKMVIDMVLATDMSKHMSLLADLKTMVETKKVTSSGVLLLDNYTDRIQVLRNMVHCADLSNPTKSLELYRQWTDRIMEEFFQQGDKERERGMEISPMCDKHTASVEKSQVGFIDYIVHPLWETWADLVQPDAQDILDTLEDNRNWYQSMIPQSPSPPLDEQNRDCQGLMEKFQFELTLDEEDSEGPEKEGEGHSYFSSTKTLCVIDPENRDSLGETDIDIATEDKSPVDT

Structure (SMILES)	Potency [1] [µM]	activity change, negative = inhibition [2] [%]	activity change, negative = inhibition [3] [%]	activity, negative = inhibition [4] [%]	Potency [5]	Potency [6] [µM]	Potency [7]	Potency [8]
O=C(O)CCc1ccc(-c2ccccc2)[nH]1	> 11.4	2.27	13.2	1.73	> 46 µM	> 9.22	inactive	inactive
CN(C)CCSS(=O)(=O)O	> 11.4	6.2	5.08	-1.46	> 46 µM	> 9.22	inactive	inactive
NC(N)=NC[C@H](N)C(=O)O	> 11.4	1.65	10.9	0.308	> 46 µM	> 9.22	inactive	inactive
O=C(O)C[C@@H](C(=O)O)c1ccccc1[N+](=O)[O-]	> 11.4	10.5	13	6.64	> 46 µM	> 9.22	inactive	inactive
NC(=O)N/N=C1\CC[C@H](O)C[C@@H]1CC(=O)O	> 11.4	11.5	5.67	0.119	> 46 µM	> 9.22	inactive	inactive
Nc1nc(N)nc(CC(=O)O)n1	> 11.4	5.1	15.8	0.411	> 46 µM	> 9.22	inactive	inactive
N[C@@H](CSC1(c2ccc(Cl)cc2)c2ccccc2-c2ccccc21)C(=O)O	> 11.4	-8.46	10.1	-2.38	> 46 µM	> 9.22	inactive	inactive
COC(=O)[C@@H]1C(O)[C@@H](C(=O)OC)[C@H](C)N(C)[C@@H]1C (stereo partly drawn)	> 11.4	3.71	14.1	-1.12	> 46 µM	> 9.22	inactive	inactive
Cn1c(N)nc2c(nc(OCc3ccccc3)n2[C@@H]2O[C@H](CO)[C@@H](O)[C@@H]2O)c1=O	> 11.4	2.38	6.31	-1.71	> 46 µM	> 9.22	inactive	inactive
O=S(=O)(O)n1ccnc1 (tested in a mixture with another compound)	> 11.4	-2.09	6.55	0.01	> 46 µM	> 9.22	inactive	inactive
Nc1c(S(=O)(=O)O)cc(S(=O)(=O)O)c2ccc(N=Nc3ccccc3)c(O)c12	> 11.4	1.28	-3.14	-2.56	2.59 µM (active)	> 9.22	inactive	inactive
O=C(O)C(F)(F)C(F)(F)C(F)(F)C(F)(F)C(=O)O	> 11.4	-0.129	6.75	5.2	> 46 µM	> 9.22	inactive	inactive
NNC(=O)c1ccc(OCc2nc3ccccc3[nH]2)cc1	> 11.4	-12.3	13.6	-6.78	> 46 µM	> 9.22	inactive	inactive
O=C(O)c1cncc(C(=O)O)c1	> 11.4	1.97	3.72	6.17	> 46 µM	> 9.22	inactive	inactive
C[C@@H](CCC[C@@H]1SC[C@H]2NC(=O)N[C@H]12)C(=O)O	> 11.4	-0.543	-21.7	-4.44	> 46 µM	> 9.22	0.0316 µM (active)	inactive
OC1(C(O)(c2ccc(-c3ccccc3)cc2)c2ccc(-c3ccccc3)cc2)CCCCC1	> 11.4	7.3	2.32	1.1	> 46 µM	> 9.22	inactive	inactive
O=C1C(=O)c2ccccc2C(O)=C1Cc1ccccc1	> 11.4	-5.11	4.13	-11.8	> 46 µM	> 9.22	inactive	inactive
Cc1nc2sc3c(c2c(=O)[nH]1)CCCC3	> 11.4	10.8	-6.08	6.96	> 46 µM	> 9.22	inactive	inactive
O=C(O)/C(Cc1ccnc2ccccc12)=N\O	> 11.4	-9.39	0.364	4.23	> 46 µM	> 9.22	inactive	inactive
Nc1ccccc1N=Nc1c(S(=O)(=O)O)cc2cc(S(=O)(=O)O)cc(O)c2c1O	> 11.4	-8.99	-1.89	-10.2	> 46 µM	> 9.22	inactive	inactive
O=C(O)c1ccncc1.O=C(O)c1ccncc1.[NH2-].[NH2-].[Pt]	> 11.4	-4.3	8.19	2.8	> 46 µM	> 9.22	inactive	inactive
COc1ccc2c(C)cc(C)nc2n1	> 11.4	0.0891	9.21	8.73	> 46 µM	> 9.22	inactive	inactive
S=c1[nH]nc(SCc2ccccc2Cl)c2[nH]cnc12	> 11.4	-6.3	0.186	-8.85	> 46 µM	> 9.22	inactive	inactive
NCC(=O)[C@@H](O)[C@H](O)[C@H](O)CO	> 11.4	-1.89	8.35	3.6	> 46 µM	> 9.22	inactive	inactive
CC(C)(SCc1ccccc1)[C@H](N)C(=O)O	> 11.4	0.115	12.4	5.95	> 46 µM	> 9.22	inactive	inactive
C[C@H](NCCN(C)C)[C@@H]1CCC2C3CCc4cc(O)ccc4[C@H]3CCC21C (stereo partly drawn)	> 11.4	3.21	-1	-5.94	> 46 µM	> 9.22	inactive	inactive
